According to the supplement of paper PMC10849652:
The full data set covers some 7,900 targets. This sample favours those with a hit. About 0.6% of all pairs of compound and target were hits. Unmarked numbers belong to inactive results.

How the values were obtained:
Assay in all cases: log2 fold change, soluble protein after heating vs DMSO (PISA); higher = thermal stabilisation; K562 cells, 10 uM, 30 min; active = over 0.2 and 3.5 SD of the protein, either way, in both replicates (recomputed)
[1] = compound: NC(=O)Nc1cc(-c2cccc(F)c2)sc1C(=O)N[C@H]1CCCNC1
Summary of the method: (§1)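 K562 cells at 2×10^6 cells/mL were treated for 30 min with 10 μM compound, and aliquots were heated for 3 min over 48°C-58°C before pooling. Extraction used PBS with 0.5% NP-40 at 4°C, and soluble protein was the supernatant after 21,000xg for 90 min, measured by TMTpro 16plex LC-MS/MS with channel sums equalised. Thermal stability values, relative to control samples and from duplicates, are log2 fold changes.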

[2] = compound: NC(=O)c1cnc(N[C@@H]2CCCC[C@@H]2N)nc1Nc1cccc(-n2nccn2)c1
Summary of the method: as §1

[3] = compound: NC1(c2ccc(-c3nc4ccn5c(=O)[nH]nc5c4cc3-c3ccccc3)cc2)CCC1
Summary of the method: as §1

[4] = compound: NCC(=O)Nc1ccc(-n2nc(C(F)(F)F)cc2-c2ccc3c(ccc4ccccc43)c2)cc1
Summary of the method: as §1

[5] = compound: Nc1ccccc1NC(=O)c1ccc(CNC(=O)OCc2cccnc2)cc1 [entinostat]
Summary of the method: as §1

[6] = compound: O=C(CCCCCCC(=O)Nc1ccccc1)NO [vorinostat]
Summary of the method: as §1

[7] = compound: O=C(CCCCCCNC(=O)c1cnc(N(c2ccccc2)c2ccccc2Cl)nc1)NO [citarinostat]
Summary of the method: as §1

[8] = compound: O=C(O)c1ccc2c(c1)nc(Nc1cccc(Cl)c1)c1ccncc12 [silmitasertib]
Summary of the method: as §1

[9] = compound: O=C1NC(=O)C(c2cnc3ccccn23)=C1c1cn2c3c(cc(F)cc13)CN(C(=O)N1CCCCC1)CC2
Summary of the method: as §1

[10] = compound: c1cc(OCCN2CCCCC2)cc(-c2n[nH]c3ccc(-c4nnc[nH]4)cc23)c1
Summary of the method: as §1

[11] = compound: c1cn2cc(-c3ccc4cn[nH]c4c3)nc(Nc3ccc(N4CCOCC4)cc3)c2n1 [entospletinib]
Summary of the method: as §1

Sequence of UniProt Q9H6K1 (Q9H6K1 whole entry, looked up): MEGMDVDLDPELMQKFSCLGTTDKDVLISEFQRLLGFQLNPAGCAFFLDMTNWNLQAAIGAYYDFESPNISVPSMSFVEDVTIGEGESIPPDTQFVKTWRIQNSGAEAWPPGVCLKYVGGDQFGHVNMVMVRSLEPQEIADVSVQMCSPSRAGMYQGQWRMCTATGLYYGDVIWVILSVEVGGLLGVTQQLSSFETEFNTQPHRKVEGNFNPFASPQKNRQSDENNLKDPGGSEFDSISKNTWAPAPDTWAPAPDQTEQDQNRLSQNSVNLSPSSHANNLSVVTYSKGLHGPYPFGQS
Sequence of UniProt Q9Y2E5 (Q9Y2E5 whole entry, looked up): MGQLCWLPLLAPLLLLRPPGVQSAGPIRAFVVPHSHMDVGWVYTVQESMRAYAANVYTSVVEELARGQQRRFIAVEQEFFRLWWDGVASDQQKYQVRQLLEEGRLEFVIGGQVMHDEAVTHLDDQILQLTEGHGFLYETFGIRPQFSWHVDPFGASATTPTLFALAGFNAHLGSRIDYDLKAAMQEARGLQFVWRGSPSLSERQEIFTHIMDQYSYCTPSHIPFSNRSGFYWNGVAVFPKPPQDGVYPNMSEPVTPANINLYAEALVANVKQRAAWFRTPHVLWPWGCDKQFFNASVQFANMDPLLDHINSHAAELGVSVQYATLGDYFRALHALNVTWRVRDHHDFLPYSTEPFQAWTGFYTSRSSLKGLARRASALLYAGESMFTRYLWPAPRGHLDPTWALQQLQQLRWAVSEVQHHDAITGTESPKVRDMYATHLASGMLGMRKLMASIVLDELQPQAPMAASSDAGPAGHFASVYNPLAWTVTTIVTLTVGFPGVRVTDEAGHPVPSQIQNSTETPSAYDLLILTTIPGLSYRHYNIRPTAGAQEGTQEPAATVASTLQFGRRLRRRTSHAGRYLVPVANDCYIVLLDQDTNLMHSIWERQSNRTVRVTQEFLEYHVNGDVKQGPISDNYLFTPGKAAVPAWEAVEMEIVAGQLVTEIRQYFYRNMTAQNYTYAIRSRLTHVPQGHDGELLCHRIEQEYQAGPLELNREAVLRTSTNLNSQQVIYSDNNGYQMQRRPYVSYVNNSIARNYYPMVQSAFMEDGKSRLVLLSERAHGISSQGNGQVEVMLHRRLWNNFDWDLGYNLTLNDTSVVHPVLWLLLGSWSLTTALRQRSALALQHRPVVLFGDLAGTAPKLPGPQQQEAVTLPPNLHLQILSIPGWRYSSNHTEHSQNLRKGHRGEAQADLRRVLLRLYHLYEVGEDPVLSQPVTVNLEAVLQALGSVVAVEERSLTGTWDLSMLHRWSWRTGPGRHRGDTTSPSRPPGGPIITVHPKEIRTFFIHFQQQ
Sequence of UniProt Q9NQX7 (Q9NQX7 whole entry, looked up): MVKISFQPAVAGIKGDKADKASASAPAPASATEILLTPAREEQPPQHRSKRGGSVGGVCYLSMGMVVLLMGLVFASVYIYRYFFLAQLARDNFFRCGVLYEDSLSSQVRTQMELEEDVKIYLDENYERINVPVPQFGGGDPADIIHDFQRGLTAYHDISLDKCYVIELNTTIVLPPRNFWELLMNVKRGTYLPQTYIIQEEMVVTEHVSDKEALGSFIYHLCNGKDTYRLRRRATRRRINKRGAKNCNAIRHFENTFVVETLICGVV
Sequence of UniProt Q9BPX6 (Q9BPX6 whole entry, looked up): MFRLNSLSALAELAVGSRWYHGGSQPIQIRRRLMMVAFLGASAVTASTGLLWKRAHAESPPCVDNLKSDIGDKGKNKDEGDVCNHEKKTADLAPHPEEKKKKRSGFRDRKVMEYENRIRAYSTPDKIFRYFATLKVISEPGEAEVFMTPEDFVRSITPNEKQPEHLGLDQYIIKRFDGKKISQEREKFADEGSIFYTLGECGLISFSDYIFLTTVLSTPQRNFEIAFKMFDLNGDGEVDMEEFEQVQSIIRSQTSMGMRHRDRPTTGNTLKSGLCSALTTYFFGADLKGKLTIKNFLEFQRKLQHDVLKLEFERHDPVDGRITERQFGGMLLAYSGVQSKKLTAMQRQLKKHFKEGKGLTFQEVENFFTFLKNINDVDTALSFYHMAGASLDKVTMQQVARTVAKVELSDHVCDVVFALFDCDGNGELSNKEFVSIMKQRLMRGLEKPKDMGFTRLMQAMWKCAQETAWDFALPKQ
Sequence of UniProt Q16539 (Q16539 whole entry, looked up): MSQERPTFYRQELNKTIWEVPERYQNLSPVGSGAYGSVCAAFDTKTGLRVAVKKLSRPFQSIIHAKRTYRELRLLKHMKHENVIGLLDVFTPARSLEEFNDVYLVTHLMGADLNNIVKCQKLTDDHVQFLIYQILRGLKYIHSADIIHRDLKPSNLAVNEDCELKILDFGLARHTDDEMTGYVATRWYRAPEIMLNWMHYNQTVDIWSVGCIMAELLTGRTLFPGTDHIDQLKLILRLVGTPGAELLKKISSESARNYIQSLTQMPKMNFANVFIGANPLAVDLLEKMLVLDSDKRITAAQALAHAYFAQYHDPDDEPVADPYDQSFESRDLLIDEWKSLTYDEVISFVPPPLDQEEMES
Sequence of UniProt Q14676 (Q14676 whole entry, looked up): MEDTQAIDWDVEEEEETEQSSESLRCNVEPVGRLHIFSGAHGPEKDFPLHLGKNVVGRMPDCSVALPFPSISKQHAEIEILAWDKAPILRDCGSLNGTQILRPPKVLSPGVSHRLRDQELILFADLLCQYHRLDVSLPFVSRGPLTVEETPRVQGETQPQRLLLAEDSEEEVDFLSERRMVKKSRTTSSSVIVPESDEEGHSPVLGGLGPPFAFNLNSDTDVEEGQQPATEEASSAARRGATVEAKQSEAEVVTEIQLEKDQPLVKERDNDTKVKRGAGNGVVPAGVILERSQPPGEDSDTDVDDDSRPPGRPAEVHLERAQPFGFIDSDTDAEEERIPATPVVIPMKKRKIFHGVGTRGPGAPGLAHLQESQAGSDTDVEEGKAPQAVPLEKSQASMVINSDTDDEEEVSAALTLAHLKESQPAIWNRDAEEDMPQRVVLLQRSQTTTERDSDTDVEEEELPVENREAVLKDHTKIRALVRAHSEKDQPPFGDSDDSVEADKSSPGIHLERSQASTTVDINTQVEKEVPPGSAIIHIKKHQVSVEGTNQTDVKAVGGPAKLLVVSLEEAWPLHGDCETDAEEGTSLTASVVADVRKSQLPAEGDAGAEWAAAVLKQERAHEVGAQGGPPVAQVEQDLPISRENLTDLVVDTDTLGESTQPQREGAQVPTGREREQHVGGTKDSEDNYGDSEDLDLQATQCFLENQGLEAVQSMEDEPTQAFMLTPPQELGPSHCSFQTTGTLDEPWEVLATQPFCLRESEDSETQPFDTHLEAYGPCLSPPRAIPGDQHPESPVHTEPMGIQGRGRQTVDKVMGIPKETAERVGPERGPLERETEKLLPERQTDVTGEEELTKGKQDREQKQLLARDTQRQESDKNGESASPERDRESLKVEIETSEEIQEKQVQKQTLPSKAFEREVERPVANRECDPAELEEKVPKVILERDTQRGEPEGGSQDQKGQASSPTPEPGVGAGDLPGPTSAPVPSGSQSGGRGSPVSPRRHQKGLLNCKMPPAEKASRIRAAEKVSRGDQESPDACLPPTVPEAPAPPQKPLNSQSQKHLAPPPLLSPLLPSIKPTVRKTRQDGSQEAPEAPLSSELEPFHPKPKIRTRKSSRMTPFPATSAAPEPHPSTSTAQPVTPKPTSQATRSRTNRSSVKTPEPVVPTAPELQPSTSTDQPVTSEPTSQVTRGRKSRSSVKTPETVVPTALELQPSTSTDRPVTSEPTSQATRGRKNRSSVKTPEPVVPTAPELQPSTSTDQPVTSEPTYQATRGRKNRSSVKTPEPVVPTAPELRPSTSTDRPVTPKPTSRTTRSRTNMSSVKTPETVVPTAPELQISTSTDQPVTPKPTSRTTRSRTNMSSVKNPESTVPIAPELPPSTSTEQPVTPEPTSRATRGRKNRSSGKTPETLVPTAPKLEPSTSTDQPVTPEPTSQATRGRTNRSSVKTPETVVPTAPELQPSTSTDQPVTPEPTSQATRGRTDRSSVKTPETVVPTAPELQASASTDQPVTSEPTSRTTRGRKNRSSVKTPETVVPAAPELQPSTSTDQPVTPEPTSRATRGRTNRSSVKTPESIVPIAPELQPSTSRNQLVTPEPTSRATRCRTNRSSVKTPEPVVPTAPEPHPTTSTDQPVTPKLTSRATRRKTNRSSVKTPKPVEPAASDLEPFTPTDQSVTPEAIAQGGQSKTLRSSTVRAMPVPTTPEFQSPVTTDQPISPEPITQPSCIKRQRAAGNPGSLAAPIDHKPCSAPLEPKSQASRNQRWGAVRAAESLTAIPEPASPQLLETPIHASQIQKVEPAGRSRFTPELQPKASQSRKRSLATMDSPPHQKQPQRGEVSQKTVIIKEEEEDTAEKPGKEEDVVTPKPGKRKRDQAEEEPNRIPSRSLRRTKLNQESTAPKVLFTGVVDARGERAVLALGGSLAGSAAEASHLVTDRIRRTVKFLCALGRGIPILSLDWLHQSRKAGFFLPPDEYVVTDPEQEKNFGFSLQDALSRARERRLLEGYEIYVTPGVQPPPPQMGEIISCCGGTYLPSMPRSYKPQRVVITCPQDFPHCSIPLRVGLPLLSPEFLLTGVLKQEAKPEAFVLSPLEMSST
Sequence of UniProt P17936 (P17936 whole entry, looked up): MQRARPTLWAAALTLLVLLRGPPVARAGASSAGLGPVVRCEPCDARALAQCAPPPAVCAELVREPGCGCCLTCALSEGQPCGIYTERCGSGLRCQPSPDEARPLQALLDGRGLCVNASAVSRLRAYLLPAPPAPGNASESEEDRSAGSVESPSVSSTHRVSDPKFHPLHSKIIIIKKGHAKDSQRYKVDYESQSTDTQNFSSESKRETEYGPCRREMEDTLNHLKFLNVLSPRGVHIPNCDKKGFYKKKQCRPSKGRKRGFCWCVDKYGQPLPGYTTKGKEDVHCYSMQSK
Sequence of UniProt P01116 (P01116 whole entry, looked up): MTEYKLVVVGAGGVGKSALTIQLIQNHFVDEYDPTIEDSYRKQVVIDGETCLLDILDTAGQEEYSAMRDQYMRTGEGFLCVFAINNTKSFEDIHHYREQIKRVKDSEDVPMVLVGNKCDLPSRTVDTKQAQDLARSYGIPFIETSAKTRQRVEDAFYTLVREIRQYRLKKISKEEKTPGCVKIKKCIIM

Row | Target | log2 fold change [1] | log2 fold change [2] | log2 fold change [3] | log2 fold change [4] | log2 fold change [5] | log2 fold change [6] | log2 fold change [7] | log2 fold change [8] | log2 fold change [9] | log2 fold change [10] | log2 fold change [11]
1 | ILKAP (UniProt Q9H0C8) | 0.015 | -0.052 | -0.224 | -0.164 | 0.038 | 0.06 | 0.123 | 0.004 | -0.144 | -0.003 | -0.012
2 | L2HGDH (UniProt Q9H9P8) | -0.035 | -0.026 | -0.145 | 0.007 | -0.012 | -0.014 | 0.029 | 0.15 | -0.053 | 0.029 | 0.039
3 | LEMD2 (UniProt Q8NC56) | 0.008 | -0.139 | -0.112 | -0.157 | 0.004 | 0.04 | 0.058 | -0.044 | -0.02 | -0.046 | -0.039
4 | LMF2 (UniProt Q9BU23) | -0.008 | -0.001 | -0.057 | -0.089 | -0.006 | 0.116 | -0.068 | 0.008 | -0.016 | 0.046 | -0.019
5 | KEL (UniProt P23276) | -0.004 | 0.088 | -0.215 | 0.017 | -0.022 | 0.03 | 0.019 | 0.108 | 0.115 | -0.001 | -0.023
6 | KRAS isoform 2 (UniProt P01116) | -0.07 | 0.039 | 0.091 | 0.061 | -0.015 | -0.032 | -0.018 | 0.001 | -0.019 | -0.032 | -0.053
7 | MED1 (UniProt Q15648) | 0.027 | -0.064 | 0.002 | -0.113 | -0.018 | 0.05 | -0.001 | -0.002 | 0.063 | -0.124 | 0.019
8 | LMBR1 isoform 3 (UniProt Q8WVP7) | 0.047 | -0.11 | -0.104 | -0.048 | 0.071 | -0.016 |  | 0.014 | -0.141 |  | 
9 | IL27RA (UniProt Q6UWB1) | -0.077 | -0.091 | -0.116 | -0.123 | 0.016 |  | 0.082 | 0.009 | 0.154 | -0.172 | 0.112
10 | LYN isoform 2 (UniProt P07948) | 0.162 | 0.014 |  | -0.073 | -0.155 |  |  |  | 0.082 |  | 
11 | IL10RB (UniProt Q08334) | -0.113 | -0.121 |  | -0.031 | -0.431 (active) | 0.109 | 0.055 |  | 0.062 | -0.026 | 0.027
12 | MAP4 isoform 5 (UniProt P27816) | 0.135 | 0.087 | 0.109 |  | 0.075 |  | -0.121 | 0.012 | 0.423 (active) | 0.074 | -0.07
13 | MAP4K4 isoform 3 (UniProt O95819) | -0.199 | -0.154 | -0.204 | -0.013 | 0.07 | 0.075 | 0.044 | -0.024 |  | -0.179 | -0.019
14 | KIF13A isoform 4 (UniProt Q9H1H9) | -0.034 | -0.165 |  |  | 0.303 |  |  |  |  |  | 
15 | LPGAT1 (UniProt Q92604) | 0.038 | 0.048 | -0.102 | 0.063 | -0.047 |  | 0.157 | -0.015 | -0.015 | -0.108 | -0.069
16 | MED22 (UniProt Q15528) | 0.042 | 0.029 | 0.064 | 0.023 | 0.049 |  | -0.243 | -0.01 | -0.074 | 0.322 (active) | -0.143

Row | Target | log2 fold change [1] | log2 fold change [2] | log2 fold change [3] | log2 fold change [4] | log2 fold change [5] | log2 fold change [6] | log2 fold change [7] | log2 fold change [8] | log2 fold change [9] | log2 fold change [10] | log2 fold change [11]
17 | MARK2 (UniProt E9PC69) | -0.513 | -0.401 |  | -0.213 | 0.101 |  | 0.024 |  | 0.082 | -0.28 | 0.029
18 | MAN2B2 (UniProt Q9Y2E5) | 0.063 | -0.099 | -0.262 | 0.089 | -0.018 |  | 0.089 | -0.029 | -0.058 | -0.005 | 0.004
19 | IGFBP3 isoform 2 (UniProt P17936) | 0.042 | -0.142 |  | -0.043 | -0.02 | 0.167 |  |  | -0.047 |  | 
20 | ITM2C (UniProt Q9NQX7) | -0.309 | -0.009 |  | -0.133 | 0.164 | -0.032 |  |  | 0.029 |  | 
21 | MELK (UniProt Q14680) | -0.384 | -0.128 |  |  | -0.052 | 0.062 | -0.001 |  | -0.016 | -0.366 | 0.025
22 | LRBA, A0A494BZW2 | 0.036 | -0.031 | -0.114 |  | 0.232 | -0.032 | 0.03 | 0.011 | 0.063 | 0.028 | -0.025
23 | METAP1D (UniProt Q6UB28) | 0.061 | 0.252 | -0.033 | 0.073 | -0.071 |  | 0.098 | 0.064 | -0.099 | -0.04 | 0.026
24 | MDC1 (UniProt Q14676) | 0.115 | -0.075 | -0.054 | 0.153 | 0.001 | -0.164 | 0.062 | -0.116 | -0.026 | -0.086 | -0.054
25 | INTS5 (UniProt Q6P9B9) | 0.015 | -0.116 | -0.079 | -0.175 | 0.014 |  |  | -0.006 | -0.076 |  | 
26 | MAPK14 (UniProt Q16539) | -0.019 | -0.047 | -0.136 | -0.033 | 0.022 | 0.027 | 0.051 | 0.37 |  | 0.058 | -0.006
27 | KMT2C isoform 3 (UniProt Q8NEZ4) | -0.021 | 0.046 | -0.756 (active) | -0.006 | -0.03 | 0.19 | 0.104 | -0.052 | -0.094 | -0.076 | 0.052
28 | LUM (UniProt P51884) | -0.067 | -0.108 |  | -0.002 | -0.033 |  | -0.042 |  | 0.185 | 0.47 | 0.331
29 | MICU1 isoform 3 (UniProt Q9BPX6) | -0.048 | -0.022 | -0.012 | 0.039 | 0.016 | 0.017 | 0.053 | 0.117 | 0.027 | -0.085 | 0.049
30 | IP6K1 (UniProt Q92551) | -0.039 | -0.253 | -0.457 |  | 0.089 | 0.138 | -0.02 | -0.059 | -0.048 | 0.858 (active) | -0.029
31 | ILRUN (UniProt Q9H6K1) | -0.213 | -0.09 | -0.128 | -0.025 | 0.024 |  | 0.027 | 0.014 | -0.059 | -0.01 | -0.004
